Columns and labels:
Assay in all cases: log2 ratio of Biotin-Ahx-Ub-VS probe labelling (fragment/DMSO); higher = less target engagement (more negative = stronger competition), active = hit call of the paper (q ≤ 0.05, log2 ratio ≤ -1)
Conditions in all cases: compound concentration: 200 uM; treatment time: 3 h
USP34 = USP34 (UniProt Q70CQ2)
In short: (§1)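 Labelled DUBs from HEK293T lysate were NeutrAvidin-enriched, digested with LysC and trypsin, and run by diaPASEF LC-MS/MS. Before that, each 495 µg sample in Tris/CHAPS/IGEPAL buffer with protease inhibitors was treated in triplicate with fragment at 200 µM or vehicle for 3 h, then with Biotin-Ahx-Ub-VS at 0.5 µM final for 1 h. Values are average log2 ratios of fragment over vehicle by unpaired t-test, based on global-median-normalised Spectronaut label-free quantities from proteins with ≥2 unique peptides.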

USP36 = target: T1, USP36 (UniProt Q9P275)
T1 sequence (whole entry): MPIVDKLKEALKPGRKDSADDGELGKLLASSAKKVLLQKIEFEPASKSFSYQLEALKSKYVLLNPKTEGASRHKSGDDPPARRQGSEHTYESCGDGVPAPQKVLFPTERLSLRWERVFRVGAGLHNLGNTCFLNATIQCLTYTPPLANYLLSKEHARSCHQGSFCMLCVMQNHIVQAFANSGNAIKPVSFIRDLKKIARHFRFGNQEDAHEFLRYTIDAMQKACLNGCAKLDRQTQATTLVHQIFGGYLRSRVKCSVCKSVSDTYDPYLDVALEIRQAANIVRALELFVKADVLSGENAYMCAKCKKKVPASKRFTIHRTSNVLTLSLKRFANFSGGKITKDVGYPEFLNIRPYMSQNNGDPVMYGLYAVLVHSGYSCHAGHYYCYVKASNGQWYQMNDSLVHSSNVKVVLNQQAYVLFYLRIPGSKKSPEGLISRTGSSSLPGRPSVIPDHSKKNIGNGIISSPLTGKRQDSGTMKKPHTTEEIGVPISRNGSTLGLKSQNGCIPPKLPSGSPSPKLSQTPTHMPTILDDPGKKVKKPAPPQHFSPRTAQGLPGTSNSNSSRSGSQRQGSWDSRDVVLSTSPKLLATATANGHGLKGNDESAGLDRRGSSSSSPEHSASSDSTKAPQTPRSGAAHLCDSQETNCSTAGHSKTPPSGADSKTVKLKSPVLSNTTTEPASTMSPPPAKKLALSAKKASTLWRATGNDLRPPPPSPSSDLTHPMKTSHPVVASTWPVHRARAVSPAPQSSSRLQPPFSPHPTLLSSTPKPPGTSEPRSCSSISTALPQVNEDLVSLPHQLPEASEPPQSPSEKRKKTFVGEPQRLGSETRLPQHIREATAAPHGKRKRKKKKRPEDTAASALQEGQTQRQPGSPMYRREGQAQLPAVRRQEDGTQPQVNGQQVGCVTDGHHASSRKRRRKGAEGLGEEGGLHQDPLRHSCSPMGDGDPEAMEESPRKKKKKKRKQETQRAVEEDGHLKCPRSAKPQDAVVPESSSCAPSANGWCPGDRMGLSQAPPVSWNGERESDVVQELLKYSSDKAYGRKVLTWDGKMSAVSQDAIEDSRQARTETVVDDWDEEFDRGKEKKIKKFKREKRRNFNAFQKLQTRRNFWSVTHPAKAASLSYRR
In short: as §1

USP38 = target: T2, USP38 (UniProt Q8NB14)
T2 sequence (whole entry): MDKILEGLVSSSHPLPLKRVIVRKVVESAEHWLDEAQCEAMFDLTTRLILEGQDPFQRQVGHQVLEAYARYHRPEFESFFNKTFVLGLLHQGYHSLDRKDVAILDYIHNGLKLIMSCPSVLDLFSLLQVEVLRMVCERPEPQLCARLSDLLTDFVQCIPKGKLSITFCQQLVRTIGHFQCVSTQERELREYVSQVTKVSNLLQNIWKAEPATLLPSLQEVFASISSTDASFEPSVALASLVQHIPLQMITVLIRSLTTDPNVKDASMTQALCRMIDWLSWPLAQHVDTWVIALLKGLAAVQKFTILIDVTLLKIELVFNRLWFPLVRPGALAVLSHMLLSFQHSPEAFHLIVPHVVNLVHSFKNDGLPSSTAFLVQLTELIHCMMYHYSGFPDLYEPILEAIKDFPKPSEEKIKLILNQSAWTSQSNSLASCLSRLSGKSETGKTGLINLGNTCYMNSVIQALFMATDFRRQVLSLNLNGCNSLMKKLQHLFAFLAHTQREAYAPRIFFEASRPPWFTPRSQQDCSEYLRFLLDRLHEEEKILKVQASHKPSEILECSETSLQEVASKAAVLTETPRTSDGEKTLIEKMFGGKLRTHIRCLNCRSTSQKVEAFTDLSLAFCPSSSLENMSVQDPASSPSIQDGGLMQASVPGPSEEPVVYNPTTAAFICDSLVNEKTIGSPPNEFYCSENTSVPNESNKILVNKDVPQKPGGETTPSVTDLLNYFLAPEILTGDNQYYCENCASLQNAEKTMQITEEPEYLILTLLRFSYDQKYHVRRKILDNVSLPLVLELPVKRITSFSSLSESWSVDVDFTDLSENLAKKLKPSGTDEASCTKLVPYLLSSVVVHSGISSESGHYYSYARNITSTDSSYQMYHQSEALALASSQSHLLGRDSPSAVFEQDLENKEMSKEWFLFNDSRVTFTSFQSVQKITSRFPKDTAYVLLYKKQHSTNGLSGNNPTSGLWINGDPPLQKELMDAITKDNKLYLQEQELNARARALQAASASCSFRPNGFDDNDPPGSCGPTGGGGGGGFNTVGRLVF
In short: as §1

USP39 = target: T3, USP39 (UniProt Q53GS9)
T3 sequence (whole entry): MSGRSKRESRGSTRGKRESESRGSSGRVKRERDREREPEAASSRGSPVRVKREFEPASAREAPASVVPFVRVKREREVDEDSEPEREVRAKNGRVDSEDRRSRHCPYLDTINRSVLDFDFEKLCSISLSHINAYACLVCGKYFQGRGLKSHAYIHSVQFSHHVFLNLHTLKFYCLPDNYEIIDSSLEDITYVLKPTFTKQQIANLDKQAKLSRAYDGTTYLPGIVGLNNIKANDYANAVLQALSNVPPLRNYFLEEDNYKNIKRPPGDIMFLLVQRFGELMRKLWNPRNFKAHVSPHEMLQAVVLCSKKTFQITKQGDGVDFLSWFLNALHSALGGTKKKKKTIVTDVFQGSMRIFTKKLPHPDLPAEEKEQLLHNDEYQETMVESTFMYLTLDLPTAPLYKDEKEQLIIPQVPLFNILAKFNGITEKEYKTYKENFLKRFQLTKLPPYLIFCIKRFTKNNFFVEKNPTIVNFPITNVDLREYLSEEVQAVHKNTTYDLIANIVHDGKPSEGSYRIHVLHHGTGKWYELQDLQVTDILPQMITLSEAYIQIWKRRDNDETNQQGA
In short: as §1

USP4 = target: T4, USP4 (UniProt Q13107)
T4 sequence (whole entry): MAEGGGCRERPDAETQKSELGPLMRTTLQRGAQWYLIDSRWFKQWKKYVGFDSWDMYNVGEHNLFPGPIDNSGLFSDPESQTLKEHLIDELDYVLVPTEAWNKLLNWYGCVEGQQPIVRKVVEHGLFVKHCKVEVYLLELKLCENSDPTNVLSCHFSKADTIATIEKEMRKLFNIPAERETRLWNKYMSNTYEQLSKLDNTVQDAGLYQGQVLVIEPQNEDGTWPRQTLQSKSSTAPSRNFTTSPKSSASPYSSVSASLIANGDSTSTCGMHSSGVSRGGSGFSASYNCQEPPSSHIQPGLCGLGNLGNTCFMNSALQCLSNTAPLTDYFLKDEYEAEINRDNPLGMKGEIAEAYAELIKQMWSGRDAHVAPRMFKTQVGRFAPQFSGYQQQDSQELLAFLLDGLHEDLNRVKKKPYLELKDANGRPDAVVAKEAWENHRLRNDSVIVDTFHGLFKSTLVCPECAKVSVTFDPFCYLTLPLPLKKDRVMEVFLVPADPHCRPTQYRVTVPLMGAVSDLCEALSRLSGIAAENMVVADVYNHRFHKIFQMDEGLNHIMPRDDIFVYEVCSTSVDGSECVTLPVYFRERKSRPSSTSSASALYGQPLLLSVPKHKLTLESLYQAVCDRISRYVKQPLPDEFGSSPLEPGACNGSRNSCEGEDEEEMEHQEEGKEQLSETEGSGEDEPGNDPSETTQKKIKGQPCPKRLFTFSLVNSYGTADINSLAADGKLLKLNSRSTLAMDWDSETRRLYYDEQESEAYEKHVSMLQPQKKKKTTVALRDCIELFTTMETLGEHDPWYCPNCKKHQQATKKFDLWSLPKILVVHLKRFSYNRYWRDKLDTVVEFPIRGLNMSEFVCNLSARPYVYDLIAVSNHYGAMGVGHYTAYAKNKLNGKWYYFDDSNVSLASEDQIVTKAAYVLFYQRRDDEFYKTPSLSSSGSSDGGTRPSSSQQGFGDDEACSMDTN
In short: as §1

Measured: log2 ratio of Biotin-Ahx-Ub-VS probe labelling

Chain of USP34 (Q70CQ2 whole entry, the tested form may be a part): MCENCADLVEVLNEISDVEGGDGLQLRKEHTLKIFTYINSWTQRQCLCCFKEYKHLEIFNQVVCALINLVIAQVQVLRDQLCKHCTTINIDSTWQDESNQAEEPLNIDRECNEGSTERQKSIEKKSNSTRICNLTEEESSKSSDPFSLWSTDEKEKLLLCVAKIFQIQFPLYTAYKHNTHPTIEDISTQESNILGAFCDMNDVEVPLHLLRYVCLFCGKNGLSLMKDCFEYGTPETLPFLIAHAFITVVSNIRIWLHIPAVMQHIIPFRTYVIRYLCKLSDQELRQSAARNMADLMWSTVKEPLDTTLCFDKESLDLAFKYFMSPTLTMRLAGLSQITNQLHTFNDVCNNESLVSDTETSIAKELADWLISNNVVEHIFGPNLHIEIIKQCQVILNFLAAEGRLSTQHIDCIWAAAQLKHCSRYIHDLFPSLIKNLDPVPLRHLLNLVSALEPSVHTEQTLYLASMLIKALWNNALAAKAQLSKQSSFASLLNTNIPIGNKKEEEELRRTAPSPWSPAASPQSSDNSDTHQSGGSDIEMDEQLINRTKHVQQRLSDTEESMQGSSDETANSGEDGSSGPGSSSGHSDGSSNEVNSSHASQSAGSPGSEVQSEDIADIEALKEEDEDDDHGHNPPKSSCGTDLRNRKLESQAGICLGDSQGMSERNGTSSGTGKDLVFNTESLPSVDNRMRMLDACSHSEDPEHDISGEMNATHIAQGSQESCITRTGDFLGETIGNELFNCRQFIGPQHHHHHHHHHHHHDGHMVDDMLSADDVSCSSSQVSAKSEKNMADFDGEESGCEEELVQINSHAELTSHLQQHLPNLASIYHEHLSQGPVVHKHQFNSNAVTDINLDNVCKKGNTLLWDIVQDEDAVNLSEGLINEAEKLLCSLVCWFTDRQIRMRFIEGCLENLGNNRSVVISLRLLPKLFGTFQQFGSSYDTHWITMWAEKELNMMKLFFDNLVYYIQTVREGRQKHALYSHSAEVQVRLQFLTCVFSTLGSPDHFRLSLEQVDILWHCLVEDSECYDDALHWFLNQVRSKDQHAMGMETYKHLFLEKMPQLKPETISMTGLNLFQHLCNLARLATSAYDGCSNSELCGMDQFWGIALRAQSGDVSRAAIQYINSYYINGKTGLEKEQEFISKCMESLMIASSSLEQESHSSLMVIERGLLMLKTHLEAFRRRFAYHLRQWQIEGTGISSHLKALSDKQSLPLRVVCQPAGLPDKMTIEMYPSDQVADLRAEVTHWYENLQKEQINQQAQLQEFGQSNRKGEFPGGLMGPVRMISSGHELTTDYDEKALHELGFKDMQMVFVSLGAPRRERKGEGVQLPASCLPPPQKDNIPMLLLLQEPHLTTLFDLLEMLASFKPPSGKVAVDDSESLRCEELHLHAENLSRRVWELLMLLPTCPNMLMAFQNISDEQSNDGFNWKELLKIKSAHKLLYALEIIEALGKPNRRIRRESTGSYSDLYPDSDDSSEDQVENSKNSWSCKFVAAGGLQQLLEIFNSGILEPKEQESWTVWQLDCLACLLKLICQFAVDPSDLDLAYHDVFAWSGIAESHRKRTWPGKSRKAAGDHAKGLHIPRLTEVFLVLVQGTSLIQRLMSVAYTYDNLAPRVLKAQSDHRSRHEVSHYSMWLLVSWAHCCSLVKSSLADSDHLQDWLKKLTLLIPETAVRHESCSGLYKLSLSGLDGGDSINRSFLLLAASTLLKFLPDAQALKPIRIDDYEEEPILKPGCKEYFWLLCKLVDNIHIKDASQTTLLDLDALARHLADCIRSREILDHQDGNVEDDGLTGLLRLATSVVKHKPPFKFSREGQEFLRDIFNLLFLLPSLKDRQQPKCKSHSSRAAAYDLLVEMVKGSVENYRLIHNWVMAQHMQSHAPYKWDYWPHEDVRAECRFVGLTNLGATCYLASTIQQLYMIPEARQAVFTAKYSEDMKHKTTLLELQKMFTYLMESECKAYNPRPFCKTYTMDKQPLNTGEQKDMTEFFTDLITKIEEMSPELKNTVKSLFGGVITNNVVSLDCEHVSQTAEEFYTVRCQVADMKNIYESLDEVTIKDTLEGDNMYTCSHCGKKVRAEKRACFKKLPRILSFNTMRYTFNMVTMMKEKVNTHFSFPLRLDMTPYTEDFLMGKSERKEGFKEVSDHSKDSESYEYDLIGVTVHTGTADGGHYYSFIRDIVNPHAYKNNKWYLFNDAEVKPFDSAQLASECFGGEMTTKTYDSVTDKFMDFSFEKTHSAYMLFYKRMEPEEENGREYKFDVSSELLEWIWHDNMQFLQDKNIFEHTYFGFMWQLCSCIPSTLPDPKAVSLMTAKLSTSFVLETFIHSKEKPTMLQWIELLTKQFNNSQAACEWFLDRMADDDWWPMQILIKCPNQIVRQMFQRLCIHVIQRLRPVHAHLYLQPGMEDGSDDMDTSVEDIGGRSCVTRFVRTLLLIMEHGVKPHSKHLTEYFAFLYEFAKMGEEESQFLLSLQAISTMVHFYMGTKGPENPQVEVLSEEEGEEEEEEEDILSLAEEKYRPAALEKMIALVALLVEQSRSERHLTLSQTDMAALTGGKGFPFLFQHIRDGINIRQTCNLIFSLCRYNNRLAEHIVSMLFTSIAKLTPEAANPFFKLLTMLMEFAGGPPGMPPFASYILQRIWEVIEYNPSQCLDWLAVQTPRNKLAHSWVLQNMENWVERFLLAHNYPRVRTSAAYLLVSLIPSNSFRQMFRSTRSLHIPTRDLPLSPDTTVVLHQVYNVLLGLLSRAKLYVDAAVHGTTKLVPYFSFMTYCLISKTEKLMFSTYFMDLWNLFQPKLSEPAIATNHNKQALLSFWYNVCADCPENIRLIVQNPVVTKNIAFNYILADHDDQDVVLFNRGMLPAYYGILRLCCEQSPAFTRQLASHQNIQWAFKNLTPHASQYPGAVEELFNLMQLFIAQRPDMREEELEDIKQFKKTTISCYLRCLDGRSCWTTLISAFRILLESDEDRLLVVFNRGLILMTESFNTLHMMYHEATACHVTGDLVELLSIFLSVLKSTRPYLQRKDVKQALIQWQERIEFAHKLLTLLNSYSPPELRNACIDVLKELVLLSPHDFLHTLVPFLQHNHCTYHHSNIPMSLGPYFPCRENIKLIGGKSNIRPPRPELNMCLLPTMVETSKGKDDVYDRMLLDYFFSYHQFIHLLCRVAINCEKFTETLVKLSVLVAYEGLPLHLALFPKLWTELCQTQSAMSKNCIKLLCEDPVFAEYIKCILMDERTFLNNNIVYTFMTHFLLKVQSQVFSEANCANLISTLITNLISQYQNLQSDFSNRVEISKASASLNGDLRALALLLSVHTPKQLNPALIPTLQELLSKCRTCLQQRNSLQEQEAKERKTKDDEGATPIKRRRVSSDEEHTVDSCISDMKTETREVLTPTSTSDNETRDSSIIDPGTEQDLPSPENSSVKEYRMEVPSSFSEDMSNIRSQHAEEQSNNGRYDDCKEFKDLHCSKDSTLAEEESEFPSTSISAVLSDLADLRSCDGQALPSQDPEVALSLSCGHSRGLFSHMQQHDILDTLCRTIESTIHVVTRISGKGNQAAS

CCc1c[nH]c(CNC(=O)CCl)n1.Cl
inactive: USP34 -0.213 | USP36 -0.245 | USP38 -0.15 | USP39 0.178 | USP4 -0.159

From the supplement of paper PMC11732987, “Enantioselective OTUD7B fragment discovery through chemoproteomics screening and high-throughput optimisation” (Communications Chemistry, 2025)
